Some test systems named below: K-562 leukemia; MALME-3M melanoma; MDA-MB-231 breast; RXF 393 renal; SF-268 CNS; SF-295 CNS; SF-539 CNS; UACC-257 melanoma; HCT-15 colon; HT29 colon; SNB-75 CNS; SNB-19 CNS; PC-3 prostate; SK-MEL-5 melanoma; UACC-62 melanoma; LOX IMVI melanoma; SK-MEL-28 melanoma; SK-MEL-2 melanoma; U251 CNS.
Holding throughout (test): NCI-60 one-dose screen, 48 h (100 = growth as untreated, 0 = no growth, -100 = all killed)
Conditions in all cases: 10 µM unless noted

The values below come from PubChem BioAssay (NCI).

SMILES strings stand for the structures. The panel holds about 83,000 compounds, 20% with a hit somewhere; the sample as a whole holds those more often.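 Method: cells in 96-well plates; compound added at one concentration; 48 h incubation; percent growth measured; values under 10 scored active.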 A number with no mark means an inactive call. Active and inactive are the calls of the source.

Turning to `COc1ccc(-c2cc(C(=O)N=Nc3c(O)[nH]c4ccccc34)c3ccccc3n2)cc1OC`, the growth in the assay on K-562 leukemia is 106%; with MALME-3M melanoma it was 95.6%; in the assay on MDA-MB-231 breast, 91.5%; in the assay on RXF 393 renal, 101%; with SF-268 CNS it was 100%; with SF-295 CNS, 95.7%. The growth in the assay on SF-539 CNS is 95.6%; in the assay on UACC-257 melanoma, 98.2%; in the assay with HCT-15 colon, 96.9%; in the assay on HT29 colon, 102%; in the assay with SNB-75 CNS, 92%; in the assay on SNB-19 CNS, 97.9%. In addition, the growth with PC-3 prostate is 91.6%; in the assay on SK-MEL-5 melanoma, 97.3%; with UACC-62 melanoma it was 91.5%; in the assay with LOX IMVI melanoma, 105%; in the assay with SK-MEL-28 melanoma, 98.1%; with SK-MEL-2 melanoma it was 107%.
Turning to `COc1ccc(NC2=C(Cl)C(=O)C(C)=C(C)C2=O)cc1OC`, the growth in the assay on K-562 leukemia is 60%; in the assay on MALME-3M melanoma, 99.7%; with MDA-MB-231 breast, 44.9%; in the assay with RXF 393 renal, 108%; in the assay on SF-268 CNS, 93.5%; in the assay on SF-295 CNS, 101%. For the same molecule, the growth in the assay on SF-539 CNS was 94.7%; in the assay on UACC-257 melanoma, 95.1%; in the assay on HCT-15 colon, 96.1%; with HT29 colon, 101%; with SNB-75 CNS, 126%; in the assay with SNB-19 CNS, 84.7%. The growth is 77.7% in the assay on U251 CNS; 67.9% with PC-3 prostate; 81.2% in the assay with UACC-62 melanoma; 108% in the assay on SK-MEL-28 melanoma; 83.7% in the assay with SK-MEL-2 melanoma.
On to `c1ccc(CNc2ncnc3ccc(-c4cnc5[nH]ncc5c4)cc23)cc1`, for which the growth with MALME-3M melanoma is 103%; in the assay with MDA-MB-231 breast it was 63.7%; in the assay on RXF 393 renal it was 33.8%; with SF-268 CNS, 58.2%; in the assay with SF-295 CNS, 74.1%; in the assay with SF-539 CNS it was 69.9%. For the same molecule, the growth with UACC-257 melanoma was 95.4%; in the assay with HCT-15 colon, 77%; with HT29 colon it was 70.6%; in the assay with SNB-75 CNS, 54.5%; in the assay with SNB-19 CNS it was 72.7%; in the assay on U251 CNS, 81.6%. Moreover, the growth in the assay on PC-3 prostate was 70.3%; with SK-MEL-5 melanoma, 88.4%; in the assay with UACC-62 melanoma, 76%; in the assay with SK-MEL-28 melanoma, 82.7%; in the assay on SK-MEL-2 melanoma, 81.6%.
On to `Clc1ccc2c(NCCCn3ccnc3)c3oc4ccc(Cl)cc4c3nc2c1`, for which the growth in the assay with K-562 leukemia is 66.2%; in the assay on MALME-3M melanoma it was 96.5%; in the assay with MDA-MB-231 breast it was 58.8%; in the assay with RXF 393 renal, 55.4%; in the assay on SF-268 CNS it was 91.1%; with SF-295 CNS it was 86.4%. Moreover, the growth was 84% in the assay on SF-539 CNS; 97.9% in the assay on UACC-257 melanoma; 51.9% in the assay on HCT-15 colon; 80.9% with HT29 colon; 70.2% in the assay on SNB-75 CNS; 82.8% in the assay with SNB-19 CNS. In addition, the growth in the assay on PC-3 prostate is 73.8%; in the assay with SK-MEL-5 melanoma it was 86.8%; in the assay with UACC-62 melanoma, 94.6%; in the assay with LOX IMVI melanoma, 22.4%; in the assay on SK-MEL-28 melanoma it was 94%; in the assay with SK-MEL-2 melanoma it was 113%.
For `Fc1ccc(-c2cc3nc(C(Cl)Cl)nc(-c4ccccc4)n3n2)cc1`, the growth in the assay with K-562 leukemia is 19.2%; in the assay with MALME-3M melanoma, 47.2%; in the assay with MDA-MB-231 breast, -10.2% (active); in the assay on RXF 393 renal, -62.9% (active); with SF-268 CNS, 10.2%; in the assay with SF-295 CNS it was 2.73% (active). The growth with SF-539 CNS was -10.6% (active); in the assay on UACC-257 melanoma, -2.11% (active); with HCT-15 colon, 7.35% (active); with HT29 colon, -41.4% (active); in the assay with SNB-19 CNS it was -6.52% (active); in the assay on U251 CNS, -58.2% (active). The growth with PC-3 prostate is -24.5% (active); with SK-MEL-5 melanoma it was 75.2%; with UACC-62 melanoma, 36.2%; in the assay on LOX IMVI melanoma, 86.9%; in the assay with SK-MEL-28 melanoma it was -7.7% (active); in the assay on SK-MEL-2 melanoma, 53.5%.
Take `O=C1c2c(c3c4cccnc4[nH]c3c3ccc4ccccc4c23)C(=O)N1CCO`: the growth in the assay with K-562 leukemia was 51.4%; in the assay on MALME-3M melanoma, 114%; in the assay with MDA-MB-231 breast it was 78.8%; in the assay on RXF 393 renal, 101%; in the assay with SF-268 CNS it was 78.4%; in the assay on SF-295 CNS, 50.9%. For the same molecule, the growth is 78.7% with SF-539 CNS; 92.7% in the assay with UACC-257 melanoma; 72.1% in the assay with HCT-15 colon; 75.6% with HT29 colon; 118% in the assay with SNB-75 CNS; 69.9% in the assay with SNB-19 CNS. Also, the growth was 51.4% in the assay on U251 CNS; 70.1% with PC-3 prostate; 81.4% in the assay with SK-MEL-5 melanoma; 46.5% with UACC-62 melanoma; 51.7% with LOX IMVI melanoma; 138% in the assay with SK-MEL-2 melanoma.
Turning to `COc1ccc(/C=N/Nc2ccnc3cc(Cl)ccc23)cc1Cl`, the growth is -52.8% (active) with K-562 leukemia; -78.5% (active) with MALME-3M melanoma; -71.3% (active) with MDA-MB-231 breast; -58% (active) in the assay with RXF 393 renal; -64.7% (active) in the assay with SF-268 CNS; -53.1% (active) in the assay on SF-295 CNS. In addition, the growth in the assay on SF-539 CNS is -90.4% (active); in the assay on UACC-257 melanoma, -84.4% (active); in the assay with HCT-15 colon it was -20.4% (active); in the assay on HT29 colon, -55.3% (active); with SNB-75 CNS, -88.5% (active); in the assay on SNB-19 CNS, -79.2% (active). For the same molecule, the growth in the assay on U251 CNS was -90.7% (active); with PC-3 prostate, -24.9% (active); in the assay on SK-MEL-5 melanoma, -93.5% (active); in the assay with UACC-62 melanoma it was -86.4% (active); with LOX IMVI melanoma, -35.5% (active); with SK-MEL-2 melanoma, -88% (active).
